The list is not random: actives were taken first. Their share in the collection is about 15%.
Pf growth 48h: Primary qHTS for delayed death inhibitors of the malarial parasite plastid, 48 hour incubation; P. falciparum luciferase growth in erythrocytes, 48 h; Potency, µM (titrated, usually from 28.7 µM), for the others: at the top dose activity change, negative = inhibition, hits mostly inhibitors; AID 504832, 2011; actives 5.9% (n = 310,000); also: potency is read from the fitted curve at half-maximal effect; % is scaled to controls: 0 for no effect and ±100 for the full control effect
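Growth was read as firefly luciferase luminescence after a 48 h, 37 C, 5% CO2 exposure of compounds to reporter-bearing P. falciparum cultures (0.1% parasitemia, 2% hematocrit final) in Albumax-supplemented RPMI 1640.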
Pf growth 96h: Primary qHTS for delayed death inhibitors of the malarial parasite plastid, 96 hour incubation | P. falciparum luciferase reporter growth, 96 h | Potency, µM (titrated, usually from 28.7 µM), for inactives: at the top dose activity change, negative = inhibition, most hits filed as inhibitors | actives 6.9% (n = 320,000); also: potency is read from the fitted curve at half-maximal effect; % is scaled to controls: 0 for no effect and ±100 for the full control effect
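Two-generation exposure (96 h) targets delayed-death phenotype. Reporter parasites carrying integrated firefly luciferase, in red cells at 2% hematocrit and 0.05% parasitemia final, kept at 37 C, 5% CO2; luminescence loss indicates inhibition.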
HCV inhibitor: qHTS Assay for Inhibitors of Hepatitis C Virus (HCV). Huh7.5.1 HCVcc-Cre infection, luciferase reporter, 44 h. AID 651820, 2012. actives 3.4% (n = 340,000). Potency, µM (titrated, usually from 41.8 µM), for inactives: top-dose activity change, negative = inhibition, most hits filed as inhibitors; also: potency is read from the fitted curve at half-maximal effect; % is scaled to controls: 0 for no effect and ±100 for the full control effect
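Reporter virus HCVcc-Cre (~0.5 moi) infects cells exposed to compound; seeding density 1,000 cells/well with 4 h settling beforehand. Luminescence, 15 sec read, taken 44 h post-infection following a 15 min RT substrate incubation.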
Sm TGR inh: qHTS Assay for the Inhibitors of Schistosoma Mansoni Peroxiredoxins; Potency, µM (series often up to 114 µM), for the others: top-dose activity change, negative = inhibition, most hits filed as inhibitors; AID 485364, 2010; purified TGR, DTNB reduction, TNB absorbance 405 nm; Schistosoma mansoni thioredoxin glutathione reductase (TGR), Q962Y6; actives 3% (n = 360,000); also: potency is read from the fitted curve at half-maximal effect; % is scaled to controls: 0 for no effect and ±100 for the full control effect; nearly all actives have a fitted effect of over 60% in size
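TGR 20 nM + NADPH 100 uM (dispensed conc.), cpd preinc 15 min RT; start with NADPH (500 uM addition) then DTNB (15 mM addition). Kinetic TNB absorbance, 405 nm filter. Four-parameter Hill fit across titration.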
SARS PLP yeast: qHTS of Yeast-based Assay for SARS-CoV PLP; Potency, µM (series often up to 32.9 µM), without a hit: top-dose activity, positive = growth rescue, actives largely listed as activators; actives 0.19% (n = 330,000); S. cerevisiae expressing SARS-CoV PLpro, growth rescue; AID 485353, 2010; calls by dose curve; also: potency is read from the fitted curve at half-maximal effect; 0% is about no effect; nearly all actives have a fitted effect of over 55% in size
HCMV inh: qHTS Assay for inhibitors of the human cytomegalovirus (HCMV). HFF cells, HCMV-luciferase reporter, 72 h; hits give low values. activity change, negative = inhibition, % at 57.5 µM. actives 4.5% (n = 410,000); in the data active = activity change below about -60%; inconclusive = no clear call, values can overlap the other calls; inactive = above about -39%; also: % is scaled to controls: 0 for no effect and ±100 for the full control effect
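Steps: HFFs plated, 16 h 37C; compounds added; HCMV-luciferase added to MOI 1 PFU/cell; 72 h 37C; OneGlo reagent, 5 min room temperature; luminescence read, normalized to controls.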
* = called active by the depositor; ? = inconclusive; nt = no result shown; [ ] = dose if it differs, or a comment. Unless noted, calls follow the shape of the dose curve; as a rule, active = well fitted curve in the direction sought with a large enough effect; inconclusive = small, poorly fitted or top-dose-only effect, or another doubt; inactive = no such curve, though single readings can be large; an effect the other way counts as inactive or inconclusive.

SMILES	Pf growth 48h	Pf growth 96h	HCV inhibitor	Sm TGR inh	SARS PLP yeast	HCMV inh
CCOc1ccc(CC(C(N)=O)C(N)=O)cc1CN(C)C	9.0%	15.5%	5.1%	-2.3%	2.2%	49.8
FC(F)(F)c1nnc2c(Sc3ccccc3)nc3ccccc3n12	-18.1%	-14.0%	?	?	0.4%	-100.8*
CN(C)c1ccc(/C=C/C(=O)c2ccc3c(c2)OCCO3)cc1[N+](=O)[O-]	0.0%	46.5%	4.4%	4.3%	1.5%	-14.1
CCOC(=O)C1=C(C)N(c2ccccc2)C(=O)C1	-6.4%	10.4µM*	12.1%	-17.0%	18.2%	-10.4
COC(=O)c1cc(C)sc1NC(=O)CSc1ncccn1	61.7%	1.0%	-13.2%	-20.9%	-0.9%	1.9
CC(C)CC(=O)N1CCN(c2ccc(NC(=O)c3ccco3)cc2)CC1	?	9.28µM*	nt	0.0%	0.6%	-20.6
Cc1cccc(NC(=O)CSc2nc3ccc(N4C(=O)c5ccccc5C4=O)cc3s2)c1C	7.1%	44.0%	10.1%	-0.5%	4.1%	2.7
O=C(NCc1ccccn1)c1cccc(S(=O)(=O)NCc2ccccc2)c1	-24.3%	-4.7%	?	3.7%	-0.8%	-15.5
O=C(NCC1CCCO1)c1ccc2c(c1)N(Cc1ccccc1)C(=O)CS2 (configuration not stated)	14.7%	9.5%	5.1%	-10.5%	-3.1%	-74.2*
COc1ccc(CC(=O)N(CCC2=CCCCC2)c2c(N)n(Cc3ccccc3)c(=O)[nH]c2=O)cc1	nt	nt	nt	nt	nt	-40.0
COc1ccc2nc(SCC(=O)Nc3ccc(S(=O)(=O)Nc4nccc(C)n4)cc3)[nH]c2c1	4.4%	29.5%	6.9%	7.8%	-2.6%	22.3
CCOc1ncc(S(=O)(=O)N2CCN(CC)CC2)cc1C(=O)O	10.3%	24.9%	10.9%	-4.4%	?	18.8
CCOC(=O)C(C(=O)Nc1ccccc1C)C1CCCCC1 (configuration not stated)	nt	?	23.8%	2.6%	4.8%	-29.5
CC(C)CN1C(=O)/C(=C/c2cccs2)NC1=S	-19.4%	-20.7%	7.0%	-10.2%	-17.2%	-62.5*
CCCCN(C)CCCNC(=O)Cn1ncc2c3ccccc3n(Cc3ccccc3F)c2c1=O	nt	nt	nt	-10.3%	nt	-104.6*
CCCCN(C)S(=O)(=O)c1ccc(C(=O)Nc2nnc(CSC)o2)cc1	?	13.1µM*	?	-29.1%	-16.6%	?
COc1ccc(N)cc1NC(=O)CN1CCCC1	5.8%	0.117µM*	14.4%	-23.8%	0.1%	-5.6
CCCCCCN(C(=O)CCCCCN1C(=O)NC(c2ccc(-c3ccccc3)cc2)C(C(=O)OCc2ccccc2)=C1C)C(C(=O)NCCCC)c1ccc(O)cc1 (configuration not stated)	?	2.08µM*	-1.8%[8.37 µM]	-13.5%	9.7%	nt
COc1cc(NC(=O)CN2C(=O)C(=O)N(CC(C)C)C2=O)cc(OC)c1	?	13.7%	?	-0.7%	-1.5%	nt
CC(=O)Nc1ccc(Cl)c(C(N)=O)c1	0.4%	?	3.0%	6.9%	2.7%	35.9
COc1ccc(C(=O)OCc2c(-c3ccccc3)ncc3ccccc23)cc1	nt	nt	?	nt	-26.7%	10.4
CC1CCCCN1S(=O)(=O)c1ccc(NC(=O)c2cccc(-n3cnnn3)c2)cc1 (configuration not stated)	9.28µM*	?	?	3.9%	-5.6%	-25.8
O=C(CCS(=O)(=O)c1nc(-c2ccc3c(c2)OCO3)cc(C(F)(F)F)n1)Nc1ccccc1F	nt	nt	nt	?	nt	2.2
Cc1ccc(N2CCN(S(=O)(=O)c3ccc4c(c3)oc(=O)n4C)CC2C)cc1 (configuration not stated)	?	?	-13.5%	-0.4%	0.8%	?
Cc1c(Cl)cccc1NC(=O)CC(c1cccs1)N1Cc2ccccc2C1=O (configuration not stated)	nt	nt	nt	-0.4%	nt	-14.9
SMILES	Pf growth 48h	Pf growth 96h	HCV inhibitor	Sm TGR inh	SARS PLP yeast	HCMV inh
O=C(NC(=S)Nc1cccc(S(=O)(=O)NC2=NCCC2)c1)c1cc(-c2ccco2)nc2ccccc12	?	?	-19.9%	12.6µM*	0.5%	-81.0*
CC(=O)Nc1ccccc1OCC(=O)N(Cc1ccccc1)C(C)C	-19.9%	?	15.8µM*	0.6%	18.6%	-77.4*
COc1ccc(C)cc1NC(=O)C(c1ccccc1)N1CCN(CC(=O)N2CCOCC2)CC1 (configuration not stated)	9.28µM*	?	-17.0%	1.9%	-4.4%	6.4
CCC1(C)Cc2c(sc3c2c2ncnn2c2nnc(SCC(=O)NCc4ccco4)n32)CO1 (configuration not stated)	?	?	?	44.7µM*	7.7%	-23.1
COc1ccc(S(=O)(=O)N(C)C[C@H]2OCc3cn(nn3)CCCC(=O)N([C@@H](C)CO)C[C@@H]2C)cc1	nt	nt	nt	nt	nt	-21.4
O=C(Nc1cc(=O)c2ccccc2o1)N1CCCCC1	4.65µM*	5.22µM*	-19.9%	21.8%	-4.2%	-31.9
O=C(CSc1nc2c([nH]c3ccccc32)c(=O)n1-c1ccccc1F)Nc1cccc(Cl)c1	nt	nt	nt	3.6%	nt	?
CCc1ccc(CNC(=O)C(CC)n2ccc3cc(S(=O)(=O)N4CCCCC4)ccc32)cc1 (configuration not stated)	nt	nt	nt	-0.8%	nt	-11.6
CC(=O)c1c(C)c(C)c2n1CCn1c(C)ccc1-2	?	?	?	12.6µM*	0.1%	-30.2
CC(C)CCNC(=S)Nc1ccc([N+](=O)[O-])cc1	?	18.1%	?	?	-87.7%	-98.3*
COc1cc(C(O)P(=O)(OC2CCCCC2)c2ccc(N(C)C)cc2)cc(OC)c1OC (configuration not stated)	?	13.1µM*	19.6%	-2.7%	9.8%	-18.0
Cn1c(=O)c2[nH]c(-c3ccccc3Cl)c(O)c2n(C)c1=O	4.65µM*	13.1µM*	30.1%	-24.8%	-7.9%	6.8
COc1ccccc1Nc1c2ccccc2nc2ccccc12	7.38µM*	2.33µM*	10µM*	-13.9%	-1.1%	-98.7*
CCC(=O)Nc1ccc(N2CCN(Cc3ccccc3F)CC2)cc1	?	9.28µM*	-4.0%	-5.3%	3.3%	98.1
CCNC(=S)N/N=C(\C)c1cccc(C(F)(F)F)c1	9.4%	11.7µM*	?	-5.0%	?	-5.9
Cc1ccc(C(=O)CN2CCN(c3ccccn3)CC2)c(C)c1	17.7%	?	-3.6%	14.1µM*	-0.3%	nt

Assay outcomes deposited in PubChem by National Center for Advancing Translational Sciences (NCATS).
